Out of some 370,000 compounds screened, about 4,700 (1.3%) were called active.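 Rule for the calls: active = inhibition above the plate cutoff, the mean of all test compounds on that plate plus 3 SD (cut at about 35% in these data); inactive = the rest.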 Many of the other results were omitted from the sample, so actives are more common in it than they were.

One may read the inhibition as the relative decrease from the control value, in per cent.

The nature of the assay: small molecules binding CAG repeat RNA – biochemical, fluorescence, primary screen (AID 651821).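 Note: 0% = DMSO alone and 100% = 100 µM mitoxantrone as full dye displacement; higher means more dye released from RNA so lower well fluorescence.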 Conditions: r(CAG) RNA repeat, TO-PRO-1 dye displacement fluorescence; at 3 µM; stronger effect = higher value.
With `O=C1c2cccc3cccc(c23)C(=O)N1c1cccc(O)c1`, the inhibition is 4.62% (inactive).
The value for `O=C(NCc1ccccc1)[C@H]1CCCN1C(=O)[C@@H]1CCCN1C(=O)c1ccc(Cl)cc1Cl` was 1.95% (inactive); that for `O=C(CN1CCN(C(=O)c2ccco2)CC1)Nc1ccc2c(c1)OCO2` was 0.64% (inactive).
The result for `C=CCn1c(=S)[nH]c2scc(-c3ccco3)c2c1=O` reads 51.7% (active); that for `Cc1cccc(CS(=O)(=O)c2ncc(Cl)c(C(=O)Nc3ccc(F)cc3)n2)c1`, 2.26% (inactive); that for `CCCc1cc(=O)[nH]c(SCC(=O)N2C(C)CCCC2C)n1` (stereo not given), -1.93% (inactive).
The value for `Cc1ccc(C(=O)Nc2ccccc2-c2ccccc2)cc1S(=O)(=O)Nc1ccccc1` was 17.1% (inactive); that for `Cc1ccc(C)c(NC(=O)CCS(=O)(=O)c2ccccc2)c1` was 5.79% (inactive); that for `Cc1cc(NS(=O)(=O)c2ccc(NC(=O)C(C)Oc3cccc(C)c3C)cc2)nc(C)n1` (stereo not given) was 18.4% (inactive).
In the case of `CCN(CC)CCn1c2c(c(SCC(=O)Nc3nc4ccccc4s3)nc1=O)CCCC2`, the inhibition was -6.14% (inactive).
The value for `CC(=N\NC(=O)c1cc(Br)ccc1O)/C(=N/O)C(=O)Nc1ccccc1` was 36.5% (active); that for `COc1ccc(/C=C(/NC(=O)c2ccco2)C(=O)Nc2ccc(C(C)=O)cc2)cc1` was 1.57% (inactive); that for `COc1ccc2c(C)c(CCC(=O)NC3CC3)c(=O)oc2c1C` was -3.01% (inactive).
Regarding `COc1ccc(NC(=O)C(c2ccncc2)n2c(=O)c(-c3cc4ccccc4[nH]3)nc3ccccc32)cc1` (stereo not given), the inhibition is 19.9% (inactive).
The value for `Cc1ccc(C(=O)c2ccc(N3CCN(C)CC3)c([N+](=O)[O-])c2)cc1` was -0.77% (inactive); that for `O=C(NC1CCCCN(Cc2cccc(C(F)(F)F)c2)C1=O)c1ccccc1I` (stereo not given) was -0.65% (inactive); that for `Cc1cc(C)cc(Oc2c(C(F)(F)F)oc3cc(OCC(=O)O)ccc3c2=O)c1` was 44.4% (active).
The value for `CC1CN(S(=O)(=O)c2ccc(C(=O)Nc3sccc3C(N)=O)cc2)CC(C)O1` (stereo not given) was 11.2% (inactive); that for `COc1ccc(-c2csc3ncnc(N4CCN(S(=O)(=O)c5cccc(F)c5)CC4)c23)cc1` was 3.79% (inactive).
Take `C=CCN1C(=O)[C@@H](CC(=O)NCC2CCCCC2)[C@]2(C(=O)OC)CCCCC=C12`: the inhibition was 2.39% (inactive).
The result for `C[C@@H](NC(=O)c1ccccc1OCC(=O)Nc1ccc(I)cc1)C(=O)N(C)Cc1ccccc1` reads 5.02% (inactive).
The result for `CCCNC(=O)Nc1ccc2c(c1)C(=O)N(C)[C@H]1CC[C@H](CC(=O)NCC3CCCCC3)O[C@@H]1CO2` reads 2.13% (inactive).
The result for `COc1ccc(NC(=O)CSc2nc(NS(=O)(=O)c3ccc(C)cc3)cc(=O)[nH]2)cc1` reads 13.4% (inactive); that for `Cc1ccc(SC(C)C(=O)NCc2ccc(F)cc2)cc1` (stereo not given), -0.76% (inactive).
On to `C#CCN([C@@H](C)C(=O)OCC)S(=O)(=O)c1ccc(Br)cc1F`, for which the inhibition was 2.12% (inactive).
Turning to `CCN1C(=O)[C@@H]2[C@@H]3CN(S(=O)(=O)c4ccccc4C)[C@@H](c4ccc(Cl)cc4)[C@@H]3C(=O)C[C@@H]2C1=O`, the inhibition is 8.04% (inactive).
The value for `Cc1ccc(C(=O)Oc2coc(CSc3nnc(NC(=O)c4cccs4)s3)cc2=O)cc1C` was 68.7% (active).
The value for `O=C(Nc1ccc(S(=O)(=O)N2CCOCC2)cc1)c1ccc2ncsc2c1` was 5.29% (inactive); that for `C=C(C)C#CC(Cc1ccccc1)NCC1CC1` (stereo not given) was 0.83% (inactive).
Regarding `CC1(C(=O)NS(=O)(=O)Cc2cccc(Cl)c2)CCN1C(=O)Cc1ccc(Cl)cc1Cl` (stereo not given), the inhibition is 42.9% (active).
The value for `Cc1nc(C)c(-c2nnc(-c3cccc(S(=O)(=O)N(C)C)c3)o2)cc1C(=O)NN` was 10.6% (inactive); that for `O=C(O)c1ccc2c(c1)C(=O)N(c1ccc(/C=C/C(=O)c3ccccc3)cc1)C2=O` was 46.3% (active).
The result for `Cc1ccc(C(=O)Nc2c(C#N)c(C)c(C)n2Cc2ccccc2)cc1` reads 0.41% (inactive).
As for `O=C1c2cccc3cc(Br)cc(c23)C(=O)N1Nc1ccccc1`, the inhibition was 36.1% (active).
The value for `CCC(C)C(N=C1NS(=O)(=O)c2ccccc21)C(=O)N1CCC(C)CC1` (stereo not given) was -5.03% (inactive); that for `Cc1ccc(CNC(=O)C2CCN(S(=O)(=O)c3ccc4nc5c(c(C(=O)O)c4c3)CC(C)CC5)CC2)cc1` (stereo not given) was 51.8% (active).
The value for `CC(=O)Oc1ccc(C)cc1N1C(=O)c2ccc(C(=O)O)cc2C1=O` was 4.11% (inactive); that for `O=C(NC(=S)Nc1ncccn1)c1ccccc1Br` was -2.07% (inactive).
The value for `Cc1cc(=O)[nH]c(SCC(=O)Nc2ccc(F)cc2F)n1` was 7.71% (inactive); that for `CCCCOCCCNC(=O)C[C@H]1C[C@@]2(C(=O)OC)C(=C[C@H](COCc3ccccc3)O[C@@H]2C)N(Cc2cccc3ccccc23)C1=O` was 4.81% (inactive).
Turning to `Cc1cc(C)cc(OCC(=O)NCc2cc(C)nc3ccccc23)c1`, the inhibition was -3.64% (inactive).
The value for `O=C(Nc1nnc(-c2ccccc2)o1)c1cc(-c2cccs2)nc2ccccc12` was 56.2% (active); that for `Cc1ccc(-c2nc3ccc(Br)cn3c2Cc2ccccc2C(F)(F)F)cc1` was 30.3% (inactive); that for `CSCCC1NC2(C(=O)Nc3ccc(Cl)cc32)[C@@H]2C(=O)N(C3CCCC3)C(=O)[C@H]12` (stereo not given in full) was -2.44% (inactive).
The result for `O=C(OCC(=O)N1CCCCC1)c1ccc(OC(F)(F)F)cc1` reads -1.21% (inactive); that for `CSc1ccc(C=Nn2c(-c3ccc(F)cc3)n[nH]c2=S)cc1`, 45.4% (active).
The result for `O=C(N/N=C/c1ccsc1)c1cc(O)cc(O)c1` reads 9.53% (inactive); that for `O=C(CSc1nnc(SCc2ccc(F)cc2)s1)Nc1ccc(C(=O)O)cc1`, 24.4% (inactive); that for `CC1(C(=O)NS(=O)(=O)c2ccc(Cl)cc2)CCN1C(=O)CC1CCCC1` (stereo not given), 9.21% (inactive).
As for `O=S1(=O)c2c(cccc2N2CC[C@H](O)C2)O[C@@H]2CCN1C2`, the inhibition was 2.13% (inactive).
Turning to `Cc1ccc(S(=O)(=O)N2[C@@H](c3cccc(Cl)c3)C(C(=O)O)=CC[C@H]2c2ccc(Cl)c(Cl)c2)cc1`, the inhibition was 25.1% (inactive).
Consider `COc1ccccc1CCNC(=O)C1CCN(C(=O)/C=C/c2ccccc2)CC1`, for which the inhibition is -7.33% (inactive).
The result for `CC(C)c1ccc(CC(=O)N2CCC2(C)C(=O)NS(=O)(=O)c2ccc(C(C)(C)C)cc2)cc1` (stereo not given) reads 71% (active); that for `CC(C)c1ccc(N2CC(C(=O)Nc3nccs3)CC2=O)cc1` (stereo not given), 0.86% (inactive).
The result for `CCCCNc1cccc2c1S(=O)(=O)N[C@@H](C)CO2` reads 0.84% (inactive).

The values are drawn from PubChem BioAssay AID651821 (The Scripps Research Institute Molecular Screening Center, 2012).
